PD-1 reverse act: activators reversing PD-1 mediated T-cell inhibition, primary screen, luminescence, primary human CD4 T cells, PD-L1 beads; CellTiter-Glo 96 h; activation, % (concentration not given with the values); 29,000 tested, under 10 active; call rule not given here;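 further: 0% = median vehicle wells and 100% = positive control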
NOMO-1 viab: NOMO-1 AML cell viability reduction, primary screen, STK33 inhibitor project, CellTiter-Glo luminescence; NOMO-1 AML viability, 72 h; inhibition, % (no concentration beside the values); actives 7.5% (n = 37,000); in the data active means inhibition above about 80%; inconclusive means no clear call, values can overlap the other calls
MITF inh: inhibitors of MITF, primary screen, MITF inhibitor project, cell-based, luminescence. actives 0.28% (n = 37,000). AID 2240, 2010. inhibition, % (concentration not given with the values). TRPM1 promoter luciferase, 24 h; in the data active means inhibition above about 85%; inconclusive means no clear call, values can overlap the other calls; inactive means below about 68%;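 further: human melanocyte line stably carrying TRPM1 promoter luciferase reporter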
Hedgehog inh: Hedgehog pathway signaling inhibitors, primary screen, luminescence, Shh-LIGHT2 cells, Gli-luciferase. Shh-LIGHT2 Gli-luciferase reporter, 30 h. inhibition, % (test concentration not listed). AID 2313, 2010. actives 2.1% (n = 22,000);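 active means mean inhibition across valid replicates above about 65%, limit read from the data; inconclusive means mean under the limit, yet half or more replicates past it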;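 further: pathway switched on by Shh-conditioned medium diluted 1 in 25 in low serum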
* = called active by the depositor; u = inconclusive; x = no result shown; ! = a repeat was not active. In the library only some 8.1% were active in any assay of this set; here they are far more common.

SMILES | PD-1 reverse act | NOMO-1 viab | MITF inh | Hedgehog inh
COc1ccc(NC(=O)Nc2ccc3c(c2)CC(=O)N([C@H](C)CO)C[C@@H](C)[C@@H](CN(C)Cc2ccc(C(=O)Nc4ccccc4N)cc2)O3)cc1 | -1.4 | 89.6* | -14.3 | x
C[C@@H]1CN([C@H](C)CO)C(=O)c2cc(NC(=O)Nc3ccc4c(c3)OCO4)ccc2O[C@@H]1CN(C)S(=O)(=O)c1ccc(F)cc1 | 0.2 | 95.0* | 17.1 | x
C[C@H]1CN([C@@H](C)CO)C(=O)c2cc(NC(=O)Nc3ccc(C(F)(F)F)cc3)ccc2O[C@H]1CN(C)Cc1ccc(C(F)(F)F)cc1 | -0.5 | 115.2* | 32.8 | -23.3
C[C@H]1CN([C@@H](C)CO)C(=O)c2cccc(NC(=O)Nc3cccc4ccccc34)c2O[C@H]1CN(C)Cc1ccc(C(=O)Nc2ccccc2N)cc1 | -2.3 | 128.5* | 15.4 | x
COc1ccc(S(=O)(=O)Nc2ccc3c(c2)CC(=O)N([C@H](C)CO)C[C@@H](C)[C@H](CN(C)Cc2ccc(Cl)c(Cl)c2)O3)cc1 | -0.4 | 111.9* | 12.3 | 37.1
C[C@@H]1CN([C@H](C)CO)C(=O)c2cccc(NC(=O)CCCCCC(=O)Nc3ccccc3N)c2O[C@@H]1CN(C)S(=O)(=O)c1ccc(Cl)cc1 | 1.5 | 94.6* | 20.6 | x
C[C@H](CO)N1C[C@H](C)[C@H](CN(C)Cc2ccc(Cl)c(Cl)c2)Oc2ccc(NC(=O)Nc3ccccc3)cc2CC1=O | -1.3 | 115.7* | 29.1 | 32.1
O=C(COc1cccc(NC(=O)c2ccccc2Cl)c1)c1ccc(F)cc1 | -0.8 | 18.0 | 9.1 | x
C=C1C(=O)O[C@@H]2/C=C(\C)[C@@H](OC(=O)C(O)C(C)C)C/C=C(/C)C[C@@H](OC(=O)/C(=C/CO)CO)[C@@H]12 (stereo partly specified) | -22.5 | 121.4* | -5.2 | -2.1
C[C@@H]1CN([C@H](C)CO)C(=O)c2cccc(NC(=O)Nc3ccc4c(c3)OCO4)c2O[C@H]1CN(C)C(=O)Nc1ccc2c(c1)OCO2 | 1.2 | -11.2 | -2.7 | 18.5
CCc1ccc(C2C(C#N)=C(C)NC3=C2C(=O)CC(C)(C)C3)cc1 (stereo unspecified) | -1.0 | 86.1* | 33.0 | x
COc1ccc(NC(=O)CN(C2CCCCC2)S(=O)(=O)c2ccc(C)cc2)cc1Cl | -1.0 | 16.2 | 28.2 | x
C[C@@H]1CN([C@H](C)CO)C(=O)c2cc(NC(=O)Nc3ccc4c(c3)OCO4)ccc2O[C@@H]1CN(C)Cc1ccc(Oc2ccccc2)cc1 | 0.1 | 66.5 | 9.1 | 92.2*
CCCOc1ccc2nc(NC(=O)OC)[nH]c2c1 | x | 104.5* | -1.0 | 48.6
C[C@@H]1CN([C@@H](C)CO)C(=O)c2cccc(NC(=O)Nc3ccc(C(F)(F)F)cc3)c2O[C@@H]1CN(C)Cc1ccc(C(=O)O)cc1 | 1.0 | -11.7 | -6.8 | -16.3
CCOC(=O)c1oc2ccccc2c1CO | -0.4 | 26.5 | 27.1 | 97.2*
C[C@H](CO)N1C[C@H](C)[C@H](CN(C)Cc2ccc(Cl)c(Cl)c2)Oc2c(NC(=O)Nc3cccc4ccccc34)cccc2C1=O | -4.6 | 106.5* | 45.8 | -12.1
C[C@@H]1CCCCO[C@@H](CN(C)Cc2ccc(Cl)c(Cl)c2)[C@@H](C)CN([C@H](C)CO)C(=O)c2cc(NS(=O)(=O)c3cccs3)ccc2O1 | x | 118.3* | 53.5 | 2.6
COC(=O)COc1cccc(NC(=O)c2ccccc2F)c1 | -0.6 | 121.5* | -5.5 | x
O=C(CCN1C(=O)C2C3C=CC(C4CC34)C2C1=O)Oc1cccc2cccnc12 (stereo unspecified) | -14.8 | 121.2* | -1.7 | x
Cc1cc2nn(-c3cccc4ccccc34)nc2cc1NC(=S)NC(=O)COc1ccccc1 | -5.6 | 9.6 | 3.2 | x
COc1ccc(-n2c(CSc3nnc(-c4ccc(OC)c(OC)c4)n3-c3ccccc3)n[nH]c2=S)cc1 | 0.3 | 30.0 | 4.3 | x
C[C@@H]1CN([C@@H](C)CO)C(=O)Cc2cc(NC(=O)Nc3ccccc3)ccc2O[C@@H]1CN(C)S(=O)(=O)c1ccc(Cl)cc1 | -2.6 | 77.1 | 22.4 | 27.4
C[C@@H]1CN([C@H](C)CO)C(=O)Cc2cc(NC(=O)NC3CCCCC3)ccc2O[C@@H]1CN(C)S(=O)(=O)c1ccc(Cl)cc1 | -1.3 | 21.7 | 20.4 | -19.0
C[C@@H]1CN([C@H](C)CO)C(=O)c2cccc(NC(=O)NC3CCCCC3)c2O[C@@H]1CN(C)Cc1ccc(C(=O)Nc2ccccc2N)cc1 | -0.6 | 127.1* | 15.9 | x
SMILES | PD-1 reverse act | NOMO-1 viab | MITF inh | Hedgehog inh
C[C@@H]1CN([C@H](C)CO)C(=O)Cc2cc(NS(=O)(=O)c3ccccc3)ccc2O[C@@H]1CN(C)Cc1ccc(C(=O)Nc2ccccc2N)cc1 | -1.0 | 116.2* | 3.2 | x
S=C(Nc1ccccc1)Nc1ccccc1-n1cccc1 | -3.8 | 32.5 | 25.5 | -11.5
C[C@H]1CN([C@@H](C)CO)C(=O)c2cc(NS(=O)(=O)c3ccc(F)cc3)ccc2O[C@@H]1CN(C)Cc1ccc(Cl)c(Cl)c1 | -2.1 | 110.1* | 29.1 | 19.3
CCOc1ccccc1-c1nc(SCC(=O)Nc2ccc(I)cc2)n[nH]1 | x | 6.7 | 30.7 | x
CC(C)NC(=O)Nc1ccc2c(c1)C(=O)N([C@@H](C)CO)C[C@@H](C)[C@@H](CN(C)C(=O)Nc1ccc(C(F)(F)F)cc1)O2 | -2.0 | -8.4 | 11.7 | -5.8
C[C@@H]1CCCCO[C@H](CN(C)Cc2ccc(C(=O)Nc3ccccc3N)cc2)[C@@H](C)CN([C@H](C)CO)C(=O)c2cc(NS(=O)(=O)c3cn(C)cn3)ccc2O1 | 0.1 | 40.2 | 2.0 | x
Cc1ccc(S(=O)(=O)N(C)C[C@H]2Oc3c(NC(=O)CCCCCC(=O)Nc4ccccc4N)cccc3C(=O)N([C@H](C)CO)C[C@H]2C)cc1 | -1.5 | 57.3 | -1.8 | x
COC(=O)C1=C(C)NC(=O)CC1c1ccccc1C (stereo unspecified) | 1.4 | -4.6 | -15.6 | 14.8
Cc1cc2c(C(C)C)c(O)c(O)c(C=O)c2c(O)c1-c1c(C)cc2c(C(C)C)c(O)c(O)c(C=O)c2c1O | x | 110.7* | 30.6 | 68.2*!
CCCN(C)C[C@@H]1OCCCC[C@@H](C)Oc2ccc(NC(=O)Nc3ccc(C(F)(F)F)cc3)cc2C(=O)N([C@H](C)CO)C[C@@H]1C | 1.0 | 58.9 | -2.9 | -13.1
CCOc1ccccc1NC(=O)CSc1cc(C)c2cccc(C)c2n1 | -3.8 | 19.7 | 26.5 | x
O=C1c2ccccc2C(=O)N1CC12CC3CC(CC(C3)C1)C2 | -3.8 | 98.4* | 4.8 | x
C[C@H](CO)N1C[C@H](C)[C@H](CN(C)Cc2ccc(C(F)(F)F)cc2)Oc2c(NC(=O)Nc3ccc(F)cc3)cccc2C1=O | -1.6 | 69.3 | 28.7 | -86.0
C[C@@H]1CN([C@H](C)CO)C(=O)c2cccc(NC(=O)Nc3ccc4c(c3)OCO4)c2O[C@H]1CN(C)Cc1ccccc1 | -3.3 | 97.3* | 18.2 | 14.9
COc1cc(OC)c2c(=O)c(O)c(-c3ccc(OC)c(OC)c3)oc2c1 | x | 102.1* | -13.3 | 43.2
Oc1ccc(CNc2cccc(C(F)(F)F)c2)c2cccnc12 | -4.3 | 104.4* | 26.1 | u
O=C(CSc1ncccn1)Nc1ccc([N+](=O)[O-])cc1 | 3.2 | 40.3 | -5.9 | x
C[C@H](CO)N1C[C@H](C)[C@@H](CN(C)CC2CCCCC2)Oc2c(NC(=O)C3CCCCC3)cccc2C1=O | x | 95.8* | 35.2 | 30.9
Cc1ccc(S(=O)(=O)Nc2ccc3c(c2)CC(=O)N([C@H](C)CO)C[C@H](C)[C@H](CN(C)C(=O)NC2CCCCC2)O3)cc1 | -0.7 | 21.9 | -4.0 | -33.6
Cc1ccnc(SCC(=O)Nc2cccc(C(F)(F)F)c2)n1 | -0.8 | 3.0 | -0.8 | x
